Results on 15 molecules are retold here after PubChem BioAssay (NCI).

About 79,000 compounds went through this panel and 15% of them were active in at least one assay; those are over-represented in the sample as a whole. Values without a mark were called inactive. The source made the active and inactive calls. No stated cut-off is given here; in the data, active means growth inhibition above about 70%; inactive means the rest.

The nature of experiment [1]: NCI Yeast Anticancer Drug Screen. Data for the rad50 strain (AID 155).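 Further: 0% = growth of vehicle-only cultures of the same strain.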 The note with it: S. cerevisiae rad50 strain growth inhibition, active compounds read high. A digest of the protocol:
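Growth of the mutant yeast was measured after compound exposure and referenced to vehicle-treated cultures.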

Experiment [2] can be described thus: NCI Yeast Anticancer Drug Screen. Data for the mec2-1 strain (AID 157). The note with it: S. cerevisiae mec2-1 strain, active compounds read high. An outline of the steps: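 mec2-1 yeast strain, carrying an alteration in DNA damage repair or cell cycle control, was exposed to compounds; growth inhibition was measured relative to vehicle-treated controls.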
Experiment [3] can be described thus: NCI Yeast Anticancer Drug Screen. Data for the sgs1 mgt1 strain (AID 161).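 Further: 0% = growth of cultures given vehicle only.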 The note with it: S. cerevisiae sgs1 mgt1 strain, active compounds read high. An outline of the steps: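 Yeast cells carrying a defined DNA-repair defect were exposed to test compounds. Growth inhibition was measured relative to vehicle-treated controls.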
The nature of experiment [4]: NCI Yeast Anticancer Drug Screen. Data for the cln2 rad14 strain (AID 165).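 Further: 0% = growth equal to vehicle treated cultures.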 The note with it: S. cerevisiae cln2 rad14 strain, active compounds read high. A digest of the protocol:
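Yeast carrying cln2 and rad14 alterations (cell cycle control and DNA damage repair) were exposed to compounds. Growth inhibition was measured against vehicle-treated controls.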

A short description of experiment [5]: NCI Yeast Anticancer Drug Screen. Data for the bub3 strain (AID 167). As to conditions: S. cerevisiae bub3 mutant strain, active compounds read high. A digest of the protocol: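 Whole-cell yeast assay. The mutant strain was incubated with compounds, and growth inhibition was determined by comparison with vehicle-treated cells.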
Experiment [6] can be described thus: NCI Yeast Anticancer Drug Screen. Data for the mlh1 rad18 strain (AID 175). The note with it: S. cerevisiae mlh1 rad18 strain growth inhibition, active compounds read high. A digest of the protocol: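 Growth inhibition of the yeast strain was measured after compound exposure and expressed relative to vehicle-treated controls. The strain carries defined defects in DNA damage repair.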

The mark [7] stands for this setting: at 5.0 µM (retest, dose inferred, filed as 0.5).
[8] abbreviates: at 50.0 µM (retest, dose inferred, filed as 5.0).

For the molecule `Oc1cc(Cl)cc2cccnc12`, the growth inhibition is 87.8% (active) in experiment [1] (at 50.0 µM unless noted); 91.5% (active) in experiment [2] (at 50.0 µM unless noted); 88.8% (active) in experiment [3] (at 50.0 µM unless noted); 91.6% (active) in experiment [4] (at 50.0 µM unless noted); 90% (active) in experiment [5] (at 50.0 µM unless noted).

Take `CCCCNc1ccc(Nc2ccccc2)cc1`: the growth inhibition was 1% in experiment [1] (setting [7]); 95% (active) in experiment [1] (setting [8]); 1% in experiment [2] (setting [7]); 96% (active) in experiment [2] (setting [8]); 14% in experiment [3] (setting [7]); 97% (active) in experiment [3] (setting [8]). Moreover, the growth inhibition in experiment [4] (setting [7]) was 1%; in experiment [4] (setting [8]), 87% (active); in experiment [5] (setting [7]), 2%; in experiment [5] (setting [8]), 97% (active); in experiment [6] (setting [7]), -40%; in experiment [6] (setting [8]), 94% (active).

As for `Cc1nc2c(n1-c1ccc(Br)cc1)C(=O)c1ccccc1C2=O`, the growth inhibition in experiment [1] (at 50.0 µM unless noted) is 33.9%; in experiment [2] (at 50.0 µM unless noted), -17.9%; in experiment [3] (at 50.0 µM unless noted), -4.4%; in experiment [4] (at 50.0 µM unless noted), 12.3%; in experiment [5] (at 50.0 µM unless noted) it was -30.2%.

On to `Clc1ncc(Cl)c(Cl)n1`, for which the growth inhibition was 68.7% in experiment [1] (at 50.0 µM unless noted); 18.6% in experiment [2] (at 50.0 µM unless noted); -46.8% in experiment [3] (at 50.0 µM unless noted); -22.5% in experiment [4] (at 50.0 µM unless noted); -50.8% in experiment [5] (at 50.0 µM unless noted).

Take `CC(=O)O[C@H]1C(=O)[C@@]2(C)C(C(OC(=O)c3ccccc3)[C@]3(O)CC(OC(=O)[C@H](OC(=O)CCC(=O)O)C(NC(=O)c4ccccc4)c4ccccc4)C(C)=C1C3(C)C)C1(OC(C)=O)COC1C[C@@H]2OC(=O)CCC(=O)O` (stereo partly specified): the growth inhibition in experiment [1] (at 50.0 µM unless noted) was 29.6%; in experiment [2] (at 50.0 µM unless noted) it was -5.45%; in experiment [3] (at 50.0 µM unless noted), -25.4%; in experiment [4] (at 50.0 µM unless noted), -7.4%; in experiment [5] (at 50.0 µM unless noted), -8.05%.

For `COc1ccc(Nc2ccc3ccccc3c2)cc1`, the growth inhibition in experiment [1] (setting [7]) was 6%; in experiment [1] (setting [8]) it was 0%; in experiment [2] (setting [7]) it was -2%; in experiment [2] (setting [8]), -1%; in experiment [3] (setting [7]), -66%; in experiment [3] (setting [8]), 50%. Further, the growth inhibition is -4% in experiment [4] (setting [7]); -17% in experiment [4] (setting [8]); 3% in experiment [5] (setting [7]); 72% (active) in experiment [5] (setting [8]); -31% in experiment [6] (setting [7]); -7% in experiment [6] (setting [8]).

Take `C[C@H]1CC(=O)[C@@]2(O)C#C/C=C\C#C[C@@H]3Nc4c(cc(O)c5c4C(=O)c4ccccc4C5=O)[C@]24O[C@]314`: the growth inhibition is 78% (active) in experiment [1] (at 50.0 µM unless noted); 82% (active) in experiment [2] (at 50.0 µM unless noted); 85.2% (active) in experiment [3] (at 50.0 µM unless noted); 86.9% (active) in experiment [4] (at 50.0 µM unless noted); 85.8% (active) in experiment [5] (at 50.0 µM unless noted).

As for `C/C(=N\NC(=S)N1CCC(N2CCCCC2)CC1)c1ccccn1`, the growth inhibition in experiment [1] (at 50.0 µM unless noted) was 83.8% (active); in experiment [2] (at 50.0 µM unless noted), 88.1% (active); in experiment [3] (at 50.0 µM unless noted), 88% (active); in experiment [4] (at 50.0 µM unless noted) it was 84.8% (active); in experiment [5] (at 50.0 µM unless noted) it was 86% (active).

For `CC(CC=O)CC=O`, the growth inhibition in experiment [1] (setting [7]) is 15%; in experiment [1] (setting [8]) it was 82% (active); in experiment [2] (setting [7]), 3%; in experiment [2] (setting [8]) it was 32%; in experiment [3] (setting [7]), 18%; in experiment [3] (setting [8]), 78% (active). Besides, the growth inhibition is 3% in experiment [4] (setting [7]); 31% in experiment [4] (setting [8]); -5% in experiment [5] (setting [7]); -7% in experiment [5] (setting [8]); 16% in experiment [6] (setting [7]); 79% (active) in experiment [6] (setting [8]).

As for `CC(C)C(C)(C)c1ccc(O)cc1`, the growth inhibition in experiment [1] (setting [7]) is -34%; in experiment [1] (setting [8]) it was 70% (active); in experiment [2] (setting [7]), -2%; in experiment [2] (setting [8]), 68%; in experiment [3] (setting [7]) it was 3%; in experiment [3] (setting [8]) it was 75% (active). The growth inhibition in experiment [4] (setting [7]) was 2%; in experiment [4] (setting [8]) it was 26%; in experiment [5] (setting [7]), 2%; in experiment [5] (setting [8]), 61%; in experiment [6] (setting [7]), 2%; in experiment [6] (setting [8]), 74% (active).

For `NN1CCOC(c2ccccc2)C1` (stereo unspecified), the growth inhibition is 15% in experiment [1] (setting [7]); 57% in experiment [1] (setting [8]); 11% in experiment [2] (setting [7]); 24% in experiment [2] (setting [8]); 7% in experiment [3] (setting [7]); 49% in experiment [3] (setting [8]). Further, the growth inhibition in experiment [4] (setting [7]) was 0%; in experiment [4] (setting [8]) it was 4%; in experiment [5] (setting [7]), 34%; in experiment [5] (setting [8]) it was 61%; in experiment [6] (setting [7]), -12%; in experiment [6] (setting [8]), 28%.

For the molecule `C/C(CC(C)C(=O)O)=N/NC(N)=O` (stereo unspecified), the growth inhibition is 0% in experiment [1] (setting [7]); 34% in experiment [1] (setting [8]); -8% in experiment [2] (setting [7]); 5% in experiment [2] (setting [8]); 0% in experiment [3] (setting [7]); 40% in experiment [3] (setting [8]). The growth inhibition was -6% in experiment [4] (setting [7]); -2% in experiment [4] (setting [8]); -1% in experiment [5] (setting [7]); 20% in experiment [5] (setting [8]); -31% in experiment [6] (setting [7]); 43% in experiment [6] (setting [8]).

In the case of `C=C1C(=O)OC2/C=C(\COC(C)=O)CCC(OC(C)=O)C3=CC(OC3=O)C12` (stereo unspecified), the growth inhibition in experiment [1] (at 50.0 µM unless noted) was -0.4%; in experiment [2] (at 50.0 µM unless noted), 10.4%; in experiment [3] (at 50.0 µM unless noted), -22.2%; in experiment [4] (at 50.0 µM unless noted), -6.5%; in experiment [5] (at 50.0 µM unless noted) it was -30.1%.

On to `CC(=O)OC(C)C(=O)NCC(C)O` (stereo unspecified), for which the growth inhibition in experiment [1] (setting [7]) was -1%; in experiment [1] (setting [8]), 3%; in experiment [2] (setting [7]), -2%; in experiment [2] (setting [8]), 0%; in experiment [3] (setting [7]), -2%; in experiment [3] (setting [8]) it was 9%. The growth inhibition is -1% in experiment [4] (setting [7]); -7% in experiment [4] (setting [8]); 5% in experiment [5] (setting [7]); 7% in experiment [5] (setting [8]); -33% in experiment [6] (setting [7]); 20% in experiment [6] (setting [8]).

For the molecule `Fc1ccc([I+]c2ccc(F)cc2)cc1`, the growth inhibition in experiment [1] (setting [7]) was 12%; in experiment [1] (setting [8]), 89% (active); in experiment [2] (setting [7]) it was 2%; in experiment [2] (setting [8]), 43%; in experiment [3] (setting [7]), 24%; in experiment [3] (setting [8]), 84% (active). Also, the growth inhibition was 9% in experiment [4] (setting [7]); 32% in experiment [4] (setting [8]); 33% in experiment [5] (setting [7]); 90% (active) in experiment [5] (setting [8]); 17% in experiment [6] (setting [7]); 81% (active) in experiment [6] (setting [8]).
